The nature of assay [1]: NCI Yeast Anticancer Drug Screen. Data for the rad50 strain (AID 155).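 Note: 0% = growth of vehicle-only cultures of the same strain.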 The conditions noted are these: S. cerevisiae rad50 strain growth inhibition; at 50.0 µM; stronger effect = higher value. Summed up:
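DNA repair mutant yeast, compound exposure, growth read-out; inhibition is taken relative to vehicle.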

Assay [2] in a line: NCI Yeast Anticancer Drug Screen. Data for the mec2-1 strain (AID 157). The conditions noted are these: S. cerevisiae mec2-1 strain, at 50.0 µM, stronger effect = higher value. Summed up: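 Strain: mec2-1 (DNA repair/cell cycle alteration). Compound exposure, then growth measured; inhibition expressed relative to vehicle.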
A short description of assay [3]: NCI Yeast Anticancer Drug Screen. Data for the sgs1 mgt1 strain (AID 161).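 Note: 0% = growth of cultures given vehicle only.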 The conditions noted are these: S. cerevisiae sgs1 mgt1 strain, at 50.0 µM, stronger effect = higher value. Summed up: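 Test agents were incubated with a DNA-repair-mutant yeast strain. Growth was then read and compared against vehicle-treated controls.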
Assay [4] can be described thus: NCI Yeast Anticancer Drug Screen. Data for the cln2 rad14 strain (AID 165).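 Note: 0% = growth equal to vehicle treated cultures.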 The settings on record: S. cerevisiae cln2 rad14 strain, at 50.0 µM, stronger effect = higher value. Summed up:
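Compounds are applied to the cln2 rad14 yeast strain, and growth is then compared with that of vehicle-treated cultures to give inhibition.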

Assay [5] can be described thus: NCI Yeast Anticancer Drug Screen. Data for the bub3 strain (AID 167). The conditions noted are these: S. cerevisiae bub3 mutant strain, at 50.0 µM, stronger effect = higher value. Summed up: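 In this screen, a yeast mutant lacking normal mitotic checkpoint function is challenged with compound. Relative growth versus vehicle gives the inhibition value.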
The nature of assay [6]: NCI Yeast Anticancer Drug Screen. Data for the mlh1 rad18 strain (AID 175). The settings on record: S. cerevisiae mlh1 rad18 strain growth inhibition; at 50.0 µM; stronger effect = higher value. Summed up: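 Read-out is yeast growth inhibition, calculated against vehicle-only controls. The compound was applied to a strain engineered with DNA damage repair alterations.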

The panel holds about 79,000 compounds, 15% with a hit somewhere; the sample as a whole holds those more often. Unmarked numbers belong to inactive results. The source made the active and inactive calls. Cut-off read from the data, not from the text of the source: active = growth inhibition above about 70%; inactive = the rest.

With `CC(c1ccccc1)n1cnc2c(=S)nc[nH]c21` (stereo unspecified), the growth inhibition in assay [1] was 17.1%; in assay [2] it was -20.9%; in assay [3], -7.55%; in assay [4], 3.35%; in assay [5], -5.85%; in assay [6], -9.95%.
Turning to `CC1=CC(C)(C)NC(=S)N1CCO`, the growth inhibition in assay [1] is 1.95%; in assay [2], -18.6%; in assay [3], 25.3%; in assay [4] it was 13.4%; in assay [5], 1.15%; in assay [6] it was 32.3%.
For the molecule `CCCCCCCCCCCC1=c2o[nH]c2=C(c2ccccn2)C(=O)C1=O`, the growth inhibition is -15.2% in assay [1]; -6.6% in assay [2]; 6.5% in assay [3]; -45.5% in assay [4]; 11.4% in assay [5]; -0.75% in assay [6].
Turning to `COc1ccc(C(C)=O)cc1`, the growth inhibition in assay [1] was 34.5%; in assay [2] it was 18.8%; in assay [3], 30.6%; in assay [4], 37.1%; in assay [5], 29.9%; in assay [6], 18.9%.
For the molecule `CSc1ccc(NC(=S)NN(C)C)cc1`, the growth inhibition in assay [1] was -22.9%; in assay [2] it was -25.3%; in assay [3] it was -15.2%; in assay [4], 9.35%; in assay [5] it was 1.4%; in assay [6], -7.65%.
`CCC(O)C(=O)O` (stereo unspecified): the growth inhibition was -28.6% in assay [1]; -26.8% in assay [2]; -20.9% in assay [3]; -11.2% in assay [4]; -9.9% in assay [5]; -27.4% in assay [6].
As for `CCN(CC)CCn1c(=O)c2c(ncn2C)n(C)c1=O`, the growth inhibition in assay [1] was -5.55%; in assay [2], -22.7%; in assay [3], 12.6%; in assay [4], -36.3%; in assay [5], 11.8%; in assay [6], -15.6%.
On to `CCOC(=O)N1CCc2cc(OC)c(OC)c3c2c1cc1cc(OC)c(OC)cc13`, for which the growth inhibition in assay [1] was -9.2%; in assay [2], 18.9%; in assay [3], -4.55%; in assay [4], -35.5%; in assay [5], 16.1%; in assay [6], 16.4%.
In the case of `Cc1cc2nc3c(N)ccc(N)c3nc2cc1N`, the growth inhibition in assay [1] is 5.2%; in assay [2], 4.3%; in assay [3], -0.65%; in assay [4], -17.6%; in assay [5], -29.1%; in assay [6], -7.7%.
For the molecule `NC(=O)C(CNCc1ccccc1)NCc1ccccc1` (stereo unspecified), the growth inhibition in assay [1] was -1.5%; in assay [2], 14.2%; in assay [3], 3.1%; in assay [4] it was -8.5%; in assay [5] it was 3.6%; in assay [6], -11.4%.
For `CC(C)n1ncc2c(N)ncnc21`, the growth inhibition in assay [1] is 4.2%; in assay [2] it was -2.2%; in assay [3], -6.8%; in assay [4] it was -26.8%; in assay [5] it was 21.4%; in assay [6] it was -3.8%.
Regarding `Clc1ccc(N=Nc2ccccc2)cc1`, the growth inhibition in assay [1] is -2.45%; in assay [2], 12.3%; in assay [3] it was 4.4%; in assay [4], -14.7%; in assay [5] it was 1.7%; in assay [6], 5.25%.
Regarding `CC(=O)OCC(OC(C)=O)C1(O)CCC2C3CCC4=CC(=O)CCC4(C)C3CCC21C` (stereo unspecified), the growth inhibition is 98.4% (active) in assay [1]; 99% (active) in assay [2]; 98.5% (active) in assay [3]; 97.8% (active) in assay [4]; 98.3% (active) in assay [5]; 98.3% (active) in assay [6].
As to `CCCCCCCCCCC1OC(C)C(C)O1` (stereo unspecified), the growth inhibition in assay [1] was 0.4%; in assay [2] it was -13.1%; in assay [3] it was -7.3%; in assay [4], -25.1%; in assay [5] it was -5.5%; in assay [6] it was 13.2%.
As for `NC(=S)NNC(=O)c1cccs1`, the growth inhibition in assay [1] was -9.9%; in assay [2] it was -10.2%; in assay [3], 22.6%; in assay [4], 3.35%; in assay [5], 7.05%; in assay [6], 9.75%.
With `CCOC(=O)C1CNCCC1=O` (stereo unspecified), the growth inhibition is -5.25% in assay [1]; -20.9% in assay [2]; -4.15% in assay [3]; -1.4% in assay [4]; -11.2% in assay [5]; -8.95% in assay [6].
Turning to `COc1ccc(-c2cc(-c3ccc(C)cc3)n(C3OC(COC(C)=O)C(OC(C)=O)C(OC(C)=O)C3OC(C)=O)c(=S)c2C#N)cc1` (stereo unspecified), the growth inhibition is -10.6% in assay [1]; -11.2% in assay [2]; -10.3% in assay [3]; 16.9% in assay [4]; -2% in assay [5]; 4.4% in assay [6].
For `CCC/C=C/C=C\C(=O)O[C@@H]1[C@@H](C)[C@]2(O)[C@@H]3C=C(C)C(=O)[C@H]3CC(COC(C)=O)=C[C@H]2[C@@H]2C(C)(C)[C@]12OC(C)=O`, the growth inhibition is 21.7% in assay [1]; -4.9% in assay [2]; -8.1% in assay [3]; 11.9% in assay [4]; -9.65% in assay [5]; -26.2% in assay [6].
For `CCOC(=O)c1[nH]n(-c2ccccc2)c(=O)c1/C=N/C(=S)Nc1c(CC)cccc1CC`, the growth inhibition in assay [1] was -18.1%; in assay [2], -29.2%; in assay [3], -18.2%; in assay [4], -13.2%; in assay [5] it was -8.25%; in assay [6], -15.1%.
`CCC(=O)N1C(=O)OCC1C(C)C` (stereo unspecified): the growth inhibition was -2.8% in assay [1]; -21.4% in assay [2]; -22.3% in assay [3]; 13.1% in assay [4]; -9.35% in assay [5]; 14.8% in assay [6].
For `O=C1c2ccccc2C(=O)N1CC(O)COc1cccc2ccccc12` (stereo unspecified), the growth inhibition in assay [1] is -23.1%; in assay [2] it was -79.5%; in assay [3], -24.4%; in assay [4], -13.9%; in assay [5], 8.3%; in assay [6], -14.8%.

(Values after PubChem BioAssay (NCI).)
